Screens as filed in PubChem BioAssay.
Pf Dd2 growth – qHTS Primary assay for Inhibitors of Plasmodium falciparum Dd2 growth in vitro. AID 1347417, 2020. 120,000 tested, 4.3% active. P. falciparum Dd2 growth, SYBR Green, 72 h. Potency, µM (highest dose often 28.9 µM), hits mostly inhibitors; active = well fitted inhibition curve with a large enough effect; also: nearly all actives have a fitted effect of over 65% in size
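Infected erythrocytes (Dd2, 0.3% parasitemia, 2.5% hematocrit final) are added to compound in RPMI-1640/Albumax II medium, grown 72 h at 37C in low oxygen, then lysed with saponin/Triton-X containing SYBR Green and read by fluorescence.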
Numbers stand for hits; [ ] = another dose, or the depositor's remark. The sample as a whole holds a higher share of hits than the screen did.

`C[C@@H](NC(=O)N1CCOC[C@H]1c1ncc(-c2ccc(Cl)cc2)[nH]1)c1ccccc1` gave Pf Dd2 growth 12.6µM.
For O=C(Nc1ccc(Cl)cc1Cl)c1ccc2cncn2c1 the results were Pf Dd2 growth inactive.
For COC(=O)CNC(=O)C1CCc2nnc(CNC(=O)NC(C)C)n21 (centres undefined) the results were Pf Dd2 growth inactive.
Cc1ccc(C)c(S(=O)(=O)N(C)CC2CCOC2)c1 (centres undefined) was read as Pf Dd2 growth inactive[5.79 µM].
`COCCN1CCNc2nc(CNCc3cccc(Cl)c3)n(Cc3ccccc3)c2C1=O` gave Pf Dd2 growth inactive.
`Cc1ccc(CNC(=O)CN2C(=O)C3(SCC(=O)N3c3ccc(F)cc3)c3ccccc32)cc1` (centres undefined) gave Pf Dd2 growth inactive.
Screening COCc1nc(C2CCN(C(=O)N(C)C)C2)no1 (centres undefined) returned Pf Dd2 growth inactive.
Cn1ccnc1CNC(=O)C[C@@H]1C[C@H]2O[C@H](CNCc3cnccc3Cl)[C@@H](O)[C@H]2O1 was read as Pf Dd2 growth inactive.
For O=S(=O)(NCCc1noc(-c2ccncc2)n1)c1ccccc1 the results were Pf Dd2 growth inactive.
For Cc1ccc(C(=O)N2CCC3(CC2)NC(=O)N(Cc2ccccc2)C3=O)cc1F the results were Pf Dd2 growth inactive.
`Cc1ccc(C2CCN(C(=O)c3cnn(-c4ccc(C)cc4)c3C3CCN(C(=O)OC(C)(C)C)CC3)C2)cc1` (centres undefined) gave Pf Dd2 growth inactive.
Screening Cc1ccc(C(=O)N2CCC3(CC2)NC(=O)N(c2ccc(F)cc2)N3)cc1 returned Pf Dd2 growth inactive.
`COCCCN1CC2(CCN(C(=O)CCCc3cccs3)CC2)CC1=O` gave Pf Dd2 growth inactive.
Screening Cc1ccc(C)c(Cn2cc(S(=O)(=O)c3ccc(Cl)cc3)c(=O)c3cc(F)ccc32)c1 returned Pf Dd2 growth inactive.
CC(=O)c1ccc(NC(=O)CC2Nc3cc(C)c(C)cc3NC2=O)cc1 (centres undefined) was read as Pf Dd2 growth 5µM.
Screening O=C(C1CN(c2ccc(Cl)cc2)C(=O)N1)N1CCN(Cc2ccccc2)CC1 (centres undefined) returned Pf Dd2 growth inactive.
Screening Cc1ccc(CNC(=O)c2ccc3nc(N4CCCCC4)sc3c2)cc1 returned Pf Dd2 growth inactive.
For O=C(CSc1ccccn1)NCc1cccnc1N1CCOCC1 the results were Pf Dd2 growth inactive.
Screening Cc1cc(=O)n(CC(=O)Nc2ccc(Br)cc2)c(N2CCN(c3ccccc3)CC2)n1 returned Pf Dd2 growth inactive.
Cn1cc(S(=O)(=O)N2CCCC2)cc1C(=O)Nc1ccc(F)cc1F was read as Pf Dd2 growth inactive.
For CO[C@H]1C(=O)N(C(C)C)[C@H]1C1CCN(C(=O)CCc2nc3ccccc3s2)CC1 the results were Pf Dd2 growth inactive.
COc1cccc(F)c1C(=O)N1C[C@@H](CN2CCOCC2)[C@@H](CO)C1 was read as Pf Dd2 growth inactive.
`CC(=O)N1CCC(Cc2ncc(C)n2C(C)C)C1` (centres undefined) gave Pf Dd2 growth inactive.
For COc1ccc(-c2cc(C(=O)O)cc(S(=O)(=O)N3CCN(C)CC3)c2)cc1 the results were Pf Dd2 growth inactive.
Screening CCOc1ccccc1C1NC(=O)N(CC(=O)Nc2cc(Cl)ccc2OC)C2=C1C(=O)OC2 (centres undefined) returned Pf Dd2 growth inactive.
`COc1cccc(C(=O)NC2CCN(c3cn[nH]c(=O)c3)CC2)c1` gave Pf Dd2 growth inactive.
For CC(C)CCNC(=O)N1CCC2(CC1)C(=O)N(C)c1ccccc12 the results were Pf Dd2 growth inactive.
Screening Cc1noc(C)c1CNC(=O)C1CCCNC1 (centres undefined) returned Pf Dd2 growth inactive.
`CCCCCN(CCC(=O)NCCCOC)C(=O)c1ccoc1` gave Pf Dd2 growth inactive.
For CCc1ccc(CN2CCC(C(=O)Nc3ccc(Oc4cccnc4)cc3)CC2)o1 the results were Pf Dd2 growth 11µM.
For O=C(CC(c1ccc(F)cc1)c1cn(Cc2ccccc2)c2ccc([N+](=O)[O-])cc12)N1CCOCC1 (centres undefined) the results were Pf Dd2 growth 0.18µM.
For COc1ccc(-c2nc(-c3ccccc3)nc3c2CN(C(=O)c2ccc(C(F)(F)F)cc2)CC3)cc1 the results were Pf Dd2 growth 8.91µM.
`CCOc1ccc(-n2c(Cc3ccccc3)nnc2SCc2nc(-c3ccccc3C)no2)cc1` gave Pf Dd2 growth inactive.
C=CCn1cc(CN2CCC(Oc3ccc4ccccc4c3)(C(=O)O)CC2)cn1 was read as Pf Dd2 growth inactive.
Screening COCCNC(=O)c1c(OCC2CC2)cc(=O)n2c1CCOCC2 returned Pf Dd2 growth inactive.
For CO[C@H]1C[C@@H](O)C12CCN(C(=O)Cn1cc(C)c(=O)[nH]c1=O)CC2 the results were Pf Dd2 growth inactive.
For Cc1ccc(C(=O)N(CC(C)C)CC2CN(C(=O)Nc3cccc(Cl)c3)CCO2)cc1 (centres undefined) the results were Pf Dd2 growth inactive.
CCN1CCN(c2cc(C)c3cc(NC(=O)/C=C/c4cccc(OC)c4OC)ccc3n2)CC1 was read as Pf Dd2 growth 1.1µM.
COc1cc(NC(=O)Cn2c(-c3ccccc3)nc(C)c(CCO)c2=O)cc(OC)c1 was read as Pf Dd2 growth 8.9µM.
CCCCN(Cc1ccccc1)S(=O)(=O)c1cc(Br)cc2c1N(C(C)=O)CC2 was read as Pf Dd2 growth inactive.
For COC[C@@H]1CN(C(=O)c2cc(C)oc2C)C[C@H]1c1ccccn1 the results were Pf Dd2 growth inactive.
`COc1ccc(-c2ccnc(N[C@H]3CO[C@H]4[C@@H]3OC[C@@H]4NC(=O)Nc3cccc(C#N)c3)n2)cc1` gave Pf Dd2 growth inactive.
Cc1ccc2c(c1)-c1c(c(C(=O)N3CCN(c4cc(C)ccc4C)CC3)nn1C)CS2 was read as Pf Dd2 growth 13µM.
`COc1cccc(N2C(=O)NC(=NC3CCCCC3)C23CCCN(C(=O)c2ccccc2OC)C3)c1` (centres undefined) gave Pf Dd2 growth inactive.
For CS(=O)(=O)c1ccc(CN2CCOC[C@H]2c2ncc(-c3ccc(Cl)cc3)[nH]2)cc1 the results were Pf Dd2 growth 11µM.
Screening O=C1CN(C(=O)Nc2ccccc2Cl)C(c2ccccc2)c2c(sc3c2CCCC3)N1 (centres undefined) returned Pf Dd2 growth 10µM.
For CC(C)CN1CCCC(c2nc3ccc(F)cc3c(=O)[nH]2)C1 (centres undefined) the results were Pf Dd2 growth 5µM.
COc1ccc(C(=O)Nc2noc3ccccc23)cc1 was read as Pf Dd2 growth inactive.
